Experimental data reported in PubChem BioAssay (Tox21).
Records with an inconclusive call do not appear. A call without a number means that no potency is given here. Active and inactive are the calls of the source. Unless noted, calls come from the whole dose curve; as a rule, active = well fitted curve in the direction sought with a large enough effect in the repeat runs; inconclusive = weak or mixed curves; inactive = no such curve, though single readings can be large; an effect the other way counts as inactive or inconclusive.

Tests used:
[1] = qHTS assay to identify aromatase inhibitors - cell viability counter screen (AID 743084);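 note: cells stimulated with testosterone during compound exposure; nearly all actives have a fitted effect of over 55% in size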
[2] = biological target: Peroxisome proliferator-activated receptor gamma (Homo sapiens) (UniProt P37231); test: qHTS assay to identify small molecule agonists of the peroxisome proliferator-activated receptor gamma (PPARg) signaling pathway (AID 743094; active = well fitted activation curve with a large enough effect in the signal ratio in the repeat runs, not every such curve was filed as active; the % refers to the signal ratio)
Method in brief: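 GeneBLAzer PPARg UAS-bla HEK293H cells were plated, rested 5 h, then exposed to compounds for 17 h at 37C. Beta-lactamase activity was read by LiveBLAzer B/G FRET substrate fluorescence after 1 h at room temperature.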

[3] = biological target: Peroxisome proliferator-activated receptor gamma (Homo sapiens) (UniProt P37231); test: qHTS assay to identify small molecule antagonists of the peroxisome proliferator-activated receptor gamma (PPARg) signaling pathway (AID 743191; calls by dose curve; note: series mostly up to about 63 µM; nearly all actives have a fitted effect of over 30% in size)
Method in brief: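 Beta-lactamase reporter under UAS control in HEK293H PPARg-bla cells; compound treatment 17 h at 37C. Read-out: fluorescence intensity after 1 h room-temperature incubation with LiveBLAzer B/G FRET substrate.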

[4] = qHTS assay to identify small molecule antagonists of the peroxisome proliferator-activated receptor gamma (PPARg) signaling pathway - cell viability counter screen (AID 743194); note: nearly all actives have a fitted effect of over 55% in size; note: potency is the fitted concentration of half-maximal effect
Method in brief: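 Viability was measured as CellTiter-Glo luminescence in GeneBLAzer PPARg UAS-bla HEK293H cells. These cells had been exposed 17 h at 37 C to compounds together with rosiglitazone at 50 nM final, with the beta-lactamase readout taken in the same wells.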

[5] = qHTS assay for small molecule agonists of the antioxidant response element (ARE) signaling pathway - cell viability counter screen (AID 743203; calls by dose curve; note: nearly all actives have a fitted effect of over 55% in size)
Method in brief: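 ARE-bla HepG2 cells were plated, rested 5 h at 37C/5% CO2, then exposed to compounds in DMSO for 16 h. Viability was read as CellTiter-Glo luminescence after 30 min at room temperature, in the same wells as the ARE screen.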

[6] = qHTS assay for small molecule activators of the heat shock response signaling pathway (AID 743210; active = well fitted activation curve with a large enough effect in the signal ratio in the repeat runs, with a control signal flat, not every such curve was filed as active; the % refers to the signal ratio;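 note: HeLa cells with beta-lactamase reporter driven by heat shock elements; series mostly up to about 63 µM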)
Method in brief: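 In HSE-bla HeLa cells, 5 h compound incubation (37 C) precedes addition of LiveBLAzer B/G substrate; after 2.5 h at room temperature, fluorescence intensity indicates reporter induction.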

[7] = biological target: Bile acid receptor (Homo sapiens) (UniProt Q96RI1); test: qHTS assay to identify small molecule antagonists of the farnesoid-X-receptor (FXR) signaling pathway (AID 743217; active = well fitted inhibition curve with a large enough effect in the signal ratio in the repeat runs, not every such curve was filed as active; the % refers to the signal ratio)
Method in brief: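 FXR-UAS-bla HEK 293T cells (beta-lactamase reporter) given compound plus chenodeoxycholic acid (50 uM final), 16 h at 37C. LiveBLAzer B/G FRET substrate added for 2 h at room temperature; fluorescence read.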

[8] = qHTS assay to identify small molecule agonists of the farnesoid-X-receptor (FXR) signaling pathway - cell viability counter screen (AID 743218); note: nearly all actives have a fitted effect of over 45% in size; note: potency is the fitted concentration of half-maximal effect
Method in brief: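 FXR-UAS-bla HEK 293T cells exposed to compounds for 16 h at 37C. Cytotoxicity read in the same wells by CellTiter-Glo luminescence after 30 min at room temperature, following the beta-lactamase FRET read.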

[9] = biological target: Bile acid receptor (Homo sapiens) (UniProt Q96RI1); test: qHTS assay to identify small molecule agonists of the farnesoid-X-receptor (FXR) signaling pathway (AID 743220; active = well fitted activation curve with a large enough effect in the signal ratio in the repeat runs, not every such curve was filed as active; the % refers to the signal ratio)
Method in brief: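 Beta-lactamase reporter under UAS control in GeneBLAzer FXR HEK 293T cells (5000/well) measured with LiveBLAzer FRET substrate after 2 h at room temperature. Compound exposure lasted 16 h at 37C.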

[10] = qHTS assay to identify small molecule antagonists of the farnesoid-X-receptor (FXR) signaling pathway - cell viability counter screen (AID 743221; active = well fitted cell-killing curve with a large enough effect in the repeat runs, not every such curve was filed as active; note: nearly all actives have a fitted effect of over 50% in size; note: potency is the fitted concentration of half-maximal effect)
Method in brief: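 Cytotoxicity counter screen run in the FXR-bla reporter wells: HEK 293T cells exposed to compound with 50 uM (final) chenodeoxycholic acid for 16 h, 37 C, then viability measured by CellTiter-Glo luminescence after 30 min, room temperature.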

[11] = qHTS assay for small molecule agonists of the antioxidant response element (ARE) signaling pathway (AID 743202; active = well fitted activation curve with a large enough effect in the signal ratio in the repeat runs, not every such curve was filed as active; the % refers to the signal ratio)
Method in brief: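 An ARE-responsive beta-lactamase gene stably integrated in HepG2 cells serves as reporter. After 5 h plating and 16 h compound incubation at 37 C, fluorescence of the B/G FRET substrate was measured.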

[12] = qHTS assay for small molecule activators of the heat shock response signaling pathway - cell viability counter screen (AID 743209); note: nearly all actives have a fitted effect of over 50% in size; note: potency is the fitted concentration of half-maximal effect
Method in brief: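 HSE-bla HeLa cells plated overnight, then exposed to Tox21 compounds (23 nL in DMSO) for 5 h at 37 C. After the bla reporter read, CellTiter-Glo was added in the same wells and luminescence read after 30 min at room temperature.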

[13] = qHTS assay to identify small molecule agonists of the peroxisome proliferator-activated receptor delta (PPARd) signaling pathway - cell viability counter screen (AID 743211); note: nearly all actives have a fitted effect of over 55% in size; note: potency is the fitted concentration of half-maximal effect
Method in brief: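 Viability was measured as CellTiter-Glo luminescence (30 min, room temperature) in the same wells as the beta-lactamase readout. GeneBLAzer PPARd UAS-bla HEK293H cells received compound after 5 h plating and were incubated 17 h at 37 C.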

[14] = biological target: Peroxisome proliferator-activated receptor delta (Homo sapiens) (UniProt Q03181); test: qHTS assay to identify small molecule agonists of the peroxisome proliferator-activated receptor delta (PPARd) signaling pathway (AID 743212; calls by dose curve)
Method in brief: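 HEK293H UAS-bla reporter cells, human PPARd system; compounds delivered in DMSO after 5 h plating, then at 37 C. Beta-lactamase FRET read, 2 h RT substrate step.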

[15] = biological target: Vitamin D3 receptor (Homo sapiens) (UniProt P11473); test: qHTS assay to identify small molecule agonists of the vitamin D receptor (VDR) signaling pathway (AID 743222; calls by dose curve)
Method in brief: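 VDR-bla cells plated 4 h at 37 C, then exposed to compounds for 16 h at 37 C. Beta-lactamase reporter activity measured by fluorescence after 2 h room-temperature loading with LiveBLAzer B/G FRET substrate.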

[16] = biological target: Vitamin D3 receptor (Homo sapiens) (UniProt P11473); test: qHTS assay to identify small molecule antagonists of the vitamin D receptor (VDR) signaling pathway (AID 743223; active = well fitted inhibition curve with a large enough effect in the signal ratio in the repeat runs, not every such curve was filed as active; the % refers to the signal ratio)
Method in brief: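 Antagonist mode: compound added to VDR-bla cells alongside agonist 1alpha,25-dihydroxyvitamin D3 (3 nM final), incubation 16 h at 37C. Read-out is LiveBLAzer FRET fluorescence, 2 h at room temperature.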

[17] = biological target: Aryl hydrocarbon receptor (Homo sapiens) (UniProt P35869); test: qHTS assay to identify small molecule that activate the aryl hydrocarbon receptor (AhR) signaling pathway (AID 743085);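 note: HG2L7.5c1 human HepG2 liver cells with stably integrated DRE-driven firefly reporter; series mostly up to about 70 µM; nearly all actives have a fitted effect of over 15% in size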
Method in brief: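 Luminescence (ONE-Glo) from a dioxin-responsive-element luciferase reporter in HG2L7.5c1 HepG2 cells after 24 hr compound exposure at 37C; viability measured by CellTiter-Fluor fluorescence beforehand.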

[18] = qHTS assay to identify small molecule that activate the aryl hydrocarbon receptor (AhR) signaling pathway - cell viability counter screen (AID 743086);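 note: HepG2 liver cells carrying the AhR DRE luciferase reporter; series mostly up to about 70 µM; nearly all actives have a fitted effect of over 45% in size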
Method in brief: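 Cytotoxicity counter screen: CellTiter-Fluor signal (30 min, 37 C) in 4000 HepG2 cells/well carrying the DRE-luciferase reporter, following 24 h compound exposure at 37 C.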

[19] = qHTS assay to identify small molecule antagonists of the peroxisome proliferator-activated receptor delta (PPARd) signaling pathway - cell viability counter screen (AID 743213); note: nearly all actives have a fitted effect of over 50% in size; note: potency is the fitted concentration of half-maximal effect
Method in brief: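 Viability counter-screen, qHTS format: PPARd-bla HEK293H, L165041 300 nM final, 17 h compound exposure at 37 C, CellTiter-Glo luminescence after 30 min RT.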

[20] = biological target: Peroxisome proliferator-activated receptor delta (Homo sapiens) (UniProt Q03181); test: qHTS assay to identify small molecule antagonists of the peroxisome proliferator-activated receptor delta (PPARd) signaling pathway (AID 743215; active = well fitted inhibition curve with a large enough effect in the signal ratio in the repeat runs, not every such curve was filed as active; the % refers to the signal ratio;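 note: cells stimulated with agonist L165041 at 300 nM final during compound exposure; series mostly up to about 62 µM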)
Method in brief: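 PPARd-bla HEK293H cells (UAS-bla reporter) preincubated 5 h, then given compound plus 300 nM final L165041 agonist for 17 h at 37 C. Beta-lactamase activity read by LiveBLAzer B/G FRET substrate fluorescence after 2 h at room temperature.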

Vitamin D3 receptor (Homo sapiens), sequence (P11473 whole entry, looked up): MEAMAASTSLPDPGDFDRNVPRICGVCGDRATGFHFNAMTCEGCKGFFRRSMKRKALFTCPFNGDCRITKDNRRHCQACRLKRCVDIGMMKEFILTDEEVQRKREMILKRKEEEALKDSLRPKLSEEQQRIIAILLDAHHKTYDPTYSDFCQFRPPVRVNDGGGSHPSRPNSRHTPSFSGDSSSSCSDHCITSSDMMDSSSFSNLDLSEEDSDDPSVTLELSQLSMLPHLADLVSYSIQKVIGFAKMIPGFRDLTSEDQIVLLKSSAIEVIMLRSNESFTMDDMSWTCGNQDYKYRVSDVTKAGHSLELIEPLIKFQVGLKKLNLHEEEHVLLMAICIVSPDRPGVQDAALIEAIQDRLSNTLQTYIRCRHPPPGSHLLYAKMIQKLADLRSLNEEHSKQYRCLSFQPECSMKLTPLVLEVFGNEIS
Bile acid receptor (Homo sapiens), sequence (Q96RI1 whole entry, looked up): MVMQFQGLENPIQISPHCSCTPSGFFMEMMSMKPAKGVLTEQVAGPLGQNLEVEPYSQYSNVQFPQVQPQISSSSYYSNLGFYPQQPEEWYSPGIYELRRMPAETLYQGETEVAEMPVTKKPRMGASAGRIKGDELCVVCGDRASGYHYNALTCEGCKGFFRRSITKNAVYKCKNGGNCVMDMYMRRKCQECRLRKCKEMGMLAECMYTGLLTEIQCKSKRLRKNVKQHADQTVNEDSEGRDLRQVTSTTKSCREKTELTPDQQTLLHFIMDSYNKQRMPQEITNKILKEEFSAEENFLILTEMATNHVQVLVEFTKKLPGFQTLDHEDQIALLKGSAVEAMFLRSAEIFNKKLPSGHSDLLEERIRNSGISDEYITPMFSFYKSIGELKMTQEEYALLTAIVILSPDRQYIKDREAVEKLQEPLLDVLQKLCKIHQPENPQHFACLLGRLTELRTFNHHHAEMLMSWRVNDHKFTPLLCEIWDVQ
Peroxisome proliferator-activated receptor delta (Homo sapiens), sequence (Q03181 whole entry, looked up): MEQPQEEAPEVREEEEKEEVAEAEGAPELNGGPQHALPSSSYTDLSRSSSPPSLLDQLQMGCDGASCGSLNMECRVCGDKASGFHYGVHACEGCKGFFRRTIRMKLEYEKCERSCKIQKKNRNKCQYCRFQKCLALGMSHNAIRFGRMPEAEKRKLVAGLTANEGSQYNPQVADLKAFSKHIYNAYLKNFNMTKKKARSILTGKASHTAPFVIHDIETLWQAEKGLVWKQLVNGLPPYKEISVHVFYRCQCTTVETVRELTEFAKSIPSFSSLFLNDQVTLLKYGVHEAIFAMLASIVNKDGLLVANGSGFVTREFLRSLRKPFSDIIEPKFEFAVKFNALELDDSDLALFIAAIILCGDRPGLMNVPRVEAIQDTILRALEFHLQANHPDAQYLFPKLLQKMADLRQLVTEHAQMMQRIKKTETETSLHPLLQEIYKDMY
Aryl hydrocarbon receptor (Homo sapiens), sequence (P35869 whole entry, looked up): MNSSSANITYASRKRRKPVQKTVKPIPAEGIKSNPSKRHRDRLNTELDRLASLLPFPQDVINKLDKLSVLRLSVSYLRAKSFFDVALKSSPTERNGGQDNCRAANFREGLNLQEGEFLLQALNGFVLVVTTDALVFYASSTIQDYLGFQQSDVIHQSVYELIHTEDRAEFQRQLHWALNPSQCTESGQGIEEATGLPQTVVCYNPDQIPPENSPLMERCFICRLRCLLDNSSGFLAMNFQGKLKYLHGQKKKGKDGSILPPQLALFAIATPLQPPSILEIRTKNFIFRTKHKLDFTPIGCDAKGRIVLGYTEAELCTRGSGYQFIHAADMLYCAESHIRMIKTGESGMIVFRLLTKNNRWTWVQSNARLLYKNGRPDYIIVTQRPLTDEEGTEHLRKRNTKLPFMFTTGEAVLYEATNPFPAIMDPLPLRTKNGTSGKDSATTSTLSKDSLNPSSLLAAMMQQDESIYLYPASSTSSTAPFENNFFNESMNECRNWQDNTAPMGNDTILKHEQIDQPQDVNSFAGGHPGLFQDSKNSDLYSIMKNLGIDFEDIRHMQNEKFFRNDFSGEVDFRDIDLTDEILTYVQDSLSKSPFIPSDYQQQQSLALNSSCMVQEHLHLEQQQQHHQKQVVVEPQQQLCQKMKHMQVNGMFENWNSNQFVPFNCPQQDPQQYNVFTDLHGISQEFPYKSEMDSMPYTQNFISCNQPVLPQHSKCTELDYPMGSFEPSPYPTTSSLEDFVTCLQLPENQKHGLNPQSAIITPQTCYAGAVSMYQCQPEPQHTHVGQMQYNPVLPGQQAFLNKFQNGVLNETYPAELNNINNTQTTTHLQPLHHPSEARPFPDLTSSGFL
Peroxisome proliferator-activated receptor gamma (Homo sapiens), sequence (P37231 whole entry, looked up): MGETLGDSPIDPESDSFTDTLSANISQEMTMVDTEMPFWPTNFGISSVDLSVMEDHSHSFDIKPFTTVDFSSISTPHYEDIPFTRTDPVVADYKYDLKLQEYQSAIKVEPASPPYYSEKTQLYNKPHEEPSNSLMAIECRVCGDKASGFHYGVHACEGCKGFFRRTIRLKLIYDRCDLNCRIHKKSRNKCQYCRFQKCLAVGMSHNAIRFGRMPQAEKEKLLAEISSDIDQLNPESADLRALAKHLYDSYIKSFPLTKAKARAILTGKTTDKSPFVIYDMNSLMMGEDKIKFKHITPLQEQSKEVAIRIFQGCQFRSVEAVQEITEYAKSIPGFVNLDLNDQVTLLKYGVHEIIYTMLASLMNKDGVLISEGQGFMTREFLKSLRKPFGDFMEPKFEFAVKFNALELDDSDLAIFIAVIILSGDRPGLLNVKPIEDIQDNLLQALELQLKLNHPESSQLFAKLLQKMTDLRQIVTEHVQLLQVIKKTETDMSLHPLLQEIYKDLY

Structure (SMILES) | Potency [1] | Potency [2] | Potency [3] | Potency [4] | Potency [5] | outcome [6] | outcome [7] | Potency [8] | outcome [9] | Potency [10] | Potency [11] | Potency [12] | Potency [13] | outcome [14] | outcome [15] | Potency [16] | Potency [17] | Potency [18] | Potency [19] | outcome [20]
CCCCOc1cc(C(=O)OCCN(CC)CC)ccc1N | inactive | inactive | inactive | inactive | inactive | inactive | inactive | inactive | inactive | inactive | – | – | – | – | – | – | – | – | – | –
O=C(c1ccc(O)cc1)c1ccc(O)cc1 | inactive | inactive | inactive | inactive | – | inactive | – | inactive | – | inactive | inactive | inactive | inactive | inactive | inactive | – | – | – | – | –
Cc1ccc(C(N)=O)cc1N | inactive | inactive | – | inactive | – | inactive | – | inactive | – | inactive | inactive | inactive | inactive | inactive | inactive | inactive | – | – | – | –
COC(Cc1ccccc1)OC | – | inactive | inactive | inactive | inactive | inactive | – | inactive | – | inactive | inactive | – | inactive | – | inactive | inactive | inactive | inactive | inactive | –
Cn1sccc1=O | – | inactive | inactive | inactive | inactive | – | inactive | inactive | – | inactive | – | inactive | inactive | inactive | – | inactive | inactive | inactive | inactive | inactive
O=C(/C=C/c1ccc(O)c(O)c1)O[C@@H]1C[C@](O)(C(=O)O)C[C@@H](O)[C@H]1O | – | – | – | inactive | inactive | inactive | – | – | – | inactive | – | inactive | inactive | inactive | – | – | – | inactive | inactive | inactive
NCc1ccccc1 | – | – | – | inactive | inactive | inactive | – | inactive | – | – | inactive | inactive | inactive | – | inactive | inactive | – | inactive | inactive | –
O=C(O)c1cn(C2CC2)c2cc(Cl)c(F)cc2c1=O | – | – | – | inactive | inactive | inactive | – | – | – | inactive | inactive | – | inactive | – | inactive | inactive | – | – | – | –
CC[C@@H]1C[C@H](N(Cc2cc(C(F)(F)F)cc(C(F)(F)F)c2)C(C)=O)c2cc(C(F)(F)F)ccc2N1C(=O)OC(C)C | – | inactive | inactive | inactive | inactive | inactive | – | inactive | – | inactive | – | inactive | – | – | inactive | – | – | inactive | – | –
Nc1cnn([C@@H]2O[C@H](CO)[C@@H](O)[C@H]2O)c(=O)n1 | – | – | – | inactive | inactive | inactive | – | – | inactive | inactive | inactive | – | inactive | inactive | inactive | – | – | inactive | – | inactive
CC(C)c1cccc(C(C)C)c1NC(=O)NS(=O)(=O)c1cc(C(C)(C)O)co1 | – | – | – | inactive | inactive | inactive | inactive | inactive | inactive | inactive | – | inactive | inactive | inactive | inactive | – | – | – | inactive | inactive
CCOC(=O)[C@H](CCc1ccccc1)N[C@H]1CCc2ccccc2N(CC(=O)O)C1=O | – | – | – | inactive | – | – | – | – | – | 29.8 µM (active) | – | – | – | – | – | – | inactive | inactive | 26.6 µM (active) | –
CC(C(=O)O)c1ccc(C(=O)c2ccccc2)s1 (centres undefined) | inactive | – | inactive | inactive | inactive | inactive | inactive | inactive | inactive | inactive | inactive | – | inactive | inactive | inactive | – | – | – | inactive | –
CC(C)(C)c1cc(O)c(C(C)(C)C)cc1O | – | inactive | – | – | – | inactive | – | inactive | – | inactive | – | inactive | – | inactive | – | inactive | inactive | inactive | inactive | –
CC[C@]12CCCN3CCc4c(n(c5ccccc45)C(=O)C1)[C@@H]32 | inactive | inactive | – | inactive | inactive | inactive | – | inactive | – | inactive | inactive | inactive | – | inactive | – | – | – | – | inactive | inactive
O=[N+]([O-])c1cccc(Cl)c1Cl | – | inactive | inactive | – | inactive | inactive | inactive | inactive | inactive | inactive | inactive | inactive | inactive | inactive | inactive | – | – | inactive | – | inactive
CC(C)(Oc1ccc(Cl)cc1)C(=O)OCCCOC(=O)C(C)(C)Oc1ccc(Cl)cc1 | – | – | – | inactive | inactive | inactive | – | inactive | – | inactive | inactive | inactive | inactive | – | – | – | – | – | inactive | –
CC(Cc1cccc(C(F)(F)F)c1)NCCOC(=O)c1ccccc1 (centres undefined) | – | inactive | – | 23.7 µM (active) | – | – | – | 21.1 µM (active) | – | – | – | 23.7 µM (active) | 21.1 µM (active) | inactive | – | – | inactive | – | – | –
NC(N)=N/N=C/c1c(Cl)cccc1Cl | – | inactive | inactive | inactive | inactive | inactive | – | inactive | – | inactive | – | inactive | inactive | – | – | inactive | inactive | – | inactive | –
CC(=O)c1ccc2c(c1)[C@H](NC(=O)c1ccc(F)cc1)[C@@H](O)C(C)(C)O2 | – | inactive | – | inactive | inactive | inactive | – | inactive | – | inactive | – | inactive | inactive | inactive | inactive | – | inactive | – | inactive | inactive
CC1CCc2cc(F)cc3c(=O)c(C(=O)O)cn1c23 (centres undefined) | – | – | – | inactive | inactive | inactive | inactive | inactive | inactive | inactive | inactive | inactive | – | inactive | – | – | – | inactive | – | –
